Experiment [1] deals with Klebsiella pneumoniae. The settings on record: Concentration 32 ug.mL-1;; ASSAY_TEST Inhibition of Bacterial Growth; detection method Absorption (OD600); MEDIA CAMHB; plate type 384well; NBS; CORNING #3640; time 18 hr.
In experiment [2] the test system is Candida albicans. To be noted: Concentration 32 ug.mL-1; ASSAY_TEST Inhibition of Fungal Growth; detection method Absorption (OD530).
Experiment [3] deals with Cryptococcus neoformans. The settings on record: Concentration 32 ug.mL-1; ASSAY_TEST Inhibition of Fungal Growth; detection method Resazurin; Absorption (OD600-OD570); plate type 384well; NBS; CORNING #3640.

Each structure is given as a SMILES string. Potency and affinity values are given separately.

Among the data in ChEMBL document CHEMBL4513146, “CO-ADD screening of Karazin Kharkiv National University (Ukraine) compounds” are Inhibition values, retold here.

The term Inhibition denotes the relative decrease from the control value, in per cent.

For `O=c1c2sccc2n2c(=O)n(Cc3ccccc3F)nc2n1Cc1cccs1`, the Inhibition in experiment [1] was -1.85%; in experiment [2], 38.88%; in experiment [3], -22.09%.
Taken in the same sequence, the figures for `O=C(Cn1nc2ccc(SCc3ccc(Cl)cc3)nn2c1=O)Nc1ccc2c(c1)OCO2` were 15.3%, 22.84% and -22.42%.
The like results for `CCCCc1ccc(NC(=O)Cn2c(=O)c3nnc(C(C)C)n3c3ccccc32)cc1` were, in that order, 18.09%, -0.74% and -30.75%.
The like results for `CCOc1ccc(-n2ccn3c(SC(CC)C(=O)Nc4ccc(C(C)C)cc4)nnc3c2=O)cc1` (stereo not given) were, in that order, 9.42%, 6.16% and -12.9%.
`CC1CC(C)CN(c2nccn3c(=O)n(CC(=O)NCc4ccccc4Cl)nc23)C1` (stereo not given): the Inhibition in experiment [1] was 9.46%; in experiment [2], -0.66%; in experiment [3], -5.61%.
The like results for `COc1ccc(NC(=O)Cn2nc3c(N4CCOCC4)nccn3c2=O)c(OC)c1` were, in that order, 20.77%, 0.63% and -16.42%.
The like results for `COc1cccc(-n2ccn3c(-c4ccc([N+](=O)[O-])cc4)nnc3c2=O)c1` were, in that order, 6.14%, 1.66% and -18.73%.
Regarding `COc1ccccc1-n1ccn2c(SCc3cccc(F)c3)nnc2c1=O`, the results for the Inhibition in experiment [1], in experiment [2] and in experiment [3] were 7.21%, 2.05% and -9.16%, respectively.
The like results for `COc1ccc(NC(=O)Cn2nc3c(Oc4ccccc4)nccn3c2=O)cc1` were, in that order, 8.21%, 3.81% and -6.99%.
Taken in the same sequence, the figures for `CCCc1nnc2c(=O)n(CC(=O)Nc3cccc(C(C)=O)c3)c3ccccc3n12` were -4.73%, 6.89% and -25.21%.
